The panel holds about 83,000 compounds, 20% with a hit somewhere; the sample as a whole holds those more often.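 Negative percent growth values reflect cell death: -40 means 40% of the cells present at the start died, and -100 means all died.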 Activity calls are given as the source filed them. How the source made its calls: active means growth percent below 10; inactive means the rest.
What follows are molecules tested on HL-60(TB) leukemia (assay: NCI-60 one-dose screen, 48 h (100 = growth as untreated, 0 = no growth, -100 = all killed)). Details: 10 µM unless noted.

SMILES | growth
Nc1c(C(=O)Nc2cccc3ccccc23)sc2nc3c(cc12)CCCCC3 | -25.9% (active)
CC(=O)c1ccc(Cc2ccc(C(C)=O)s2)s1 | 86.5% (inactive)
CC(C)(C)n1cc(-c2ccnc(NCCCNS(=O)(=O)c3cccc4ccccc34)c2)c(-c2cccc(O)c2)n1 | 25.4% (inactive)

Reference: PubChem BioAssay (NCI)
